Source: PubChem BioAssay
Activity calls are given as the source filed them.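 Rule for the calls, unless noted: active = NADPH fluorescence slope more negative than the mean of all samples by about 3 SD, 99.7% confidence; inactive = the rest.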

Columns and labels:
[1] = inhibitors of TNFa-induced NFkB p65 translocation, primary screen, imaging, HUVEC, MLSMR starter and 10KST1 sets (AID 438;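 active = inhibition above 20% together with a positive visual image hit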;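 note: compound added about 3h40 before a 20 min TNFalpha stimulation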;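 for inhibition: signal is the nuclear over cytoplasmic p65 intensity ratio per well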); settings: HUVEC TNFa-induced p65 nuclear translocation; cell count: measured here: nuclei count (cytotoxicity indicator), at 2.08 µM; inhibition: at 2 µM, stronger effect = higher value, 0% TNFa-plus-vehicle, 100% no-TNFa wells
[2] = inhibitors of mutant huntingtin aggregation, primary screen, imaging, exon1htt(103Q)mCFP cells, high-content imaging (AID 483;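 active = visual image review flags a hit and inhibition of aggregation exceeds 20%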;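 note: compound exposure lasted 3 days before fixation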;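 for nuclei count: percent of the per-plate median nuclei count of sample wells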); settings: exon1htt(103Q)mCFP cell line, aggregate imaging, at 2 µM; inhibition of aggregation: stronger effect = higher value; nuclei count: measured here: cell count, toxicity
[3] = inhibitors of E-selectin induction by TNFa, primary screen, imaging, HUVEC, immunofluorescence, MLSMR starter and 10KST1 sets (AID 487;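 active = visually confirmed hit in the image check and inhibition above 20%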;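 for inhibition: signal is fraction of cell area covered by stained E-selectin grains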;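 for nuclei count: 100% = median nuclei count of all wells on the same plate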); settings: HUVEC TNFalpha-induced E-selectin immunofluorescence imaging, at 2 µM; inhibition: stronger effect = higher value; nuclei count: measured here: cell number, toxicity
[4] = target: Voltage-gated potassium channel subunit beta-2 (Rattus norvegicus) (UniProt P62483); experiment: KvBeta enzyme negative modulators, primary screen, biochemical, NADPH fluorescence (AID 622;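 active = fluorescence slope higher than the sample average by over 3 SD, cut at about -0.22 in these data, passing the limit was not always enough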;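 note: slope of raw intensity against log time taken from 70 to 1610 s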); settings: recombinant KvBeta, 4-cyanobenzaldehyde reduction, at 10 µM, stronger effect = higher value
Sequence of Voltage-gated potassium channel subunit beta-2 (Rattus norvegicus) (P62483 whole entry, looked up): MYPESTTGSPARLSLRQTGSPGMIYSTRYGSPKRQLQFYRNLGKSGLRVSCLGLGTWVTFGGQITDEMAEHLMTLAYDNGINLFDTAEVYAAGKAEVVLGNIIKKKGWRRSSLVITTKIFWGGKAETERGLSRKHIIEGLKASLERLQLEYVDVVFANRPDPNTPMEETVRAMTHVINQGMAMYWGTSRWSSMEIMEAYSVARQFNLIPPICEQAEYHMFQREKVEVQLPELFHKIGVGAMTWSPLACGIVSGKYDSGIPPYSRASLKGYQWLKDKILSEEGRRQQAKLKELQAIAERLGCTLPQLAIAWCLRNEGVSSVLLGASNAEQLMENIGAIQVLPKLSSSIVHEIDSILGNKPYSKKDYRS

[5] = target: Voltage-gated potassium channel subunit beta-2 (Rattus norvegicus) (UniProt P62483); experiment: KvBeta positive modulators, primary screen, biochemical, NADPH fluorescence (AID 623); settings: Recombinant KvBeta, NADPH fluorescence decrease slope, 10 min; at 10 µM; stronger effect = lower value;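 note: fluorescence intensity change per second fitted from 20 to 320 s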
[6] = target: Alpha-2C adrenergic receptor (Homo sapiens) (UniProt P18825); experiment: modulators of alpha2C/GIRK thallium flux, primary screen, cell-based, HEK293 alpha2C/GIRK1/2 (AID 624;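 active = fluorescence slope after compound addition differing from the mean of all screened samples at 99.7% confidence, in either direction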;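 note: slope of fluorescence ratio to pre-addition baseline per second over 15 to 24 s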); settings: thallium flux BTC fluorescence, at 10 µM, actives lie on both sides
Sequence of Alpha-2C adrenergic receptor (Homo sapiens) (P18825 whole entry, looked up): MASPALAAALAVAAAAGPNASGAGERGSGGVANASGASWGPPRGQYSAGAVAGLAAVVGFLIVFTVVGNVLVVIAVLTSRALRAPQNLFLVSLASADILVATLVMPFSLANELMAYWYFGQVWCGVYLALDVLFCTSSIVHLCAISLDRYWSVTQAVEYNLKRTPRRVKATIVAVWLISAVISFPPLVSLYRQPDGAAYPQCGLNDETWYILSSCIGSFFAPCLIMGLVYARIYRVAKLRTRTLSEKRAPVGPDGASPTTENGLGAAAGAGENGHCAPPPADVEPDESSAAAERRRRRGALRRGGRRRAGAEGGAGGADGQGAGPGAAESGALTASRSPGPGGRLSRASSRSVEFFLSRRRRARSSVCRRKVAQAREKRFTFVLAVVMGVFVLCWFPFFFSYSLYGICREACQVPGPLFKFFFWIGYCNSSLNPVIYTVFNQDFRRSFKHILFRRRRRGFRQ

[7] = inhibitors of Sendai virus-induced IRF3 signaling, primary screen, TLR/RLR signaling modifier project, cell-based, Sendai virus stimulus, luciferase, 10K MLSCN set (AID 602276;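 active = inhibition at or above 50% at 10 µM; inactive = inhibition below 50%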;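 note: firefly luciferase from ISG56 promoter only with Renilla not read in this screen; 0% = Sendai virus plus DMSO and 100% = medium plus DMSO without virus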); settings: HEK293 RL24 IRF3 luciferase reporter, at 10 µM, stronger effect = higher value
[8] = inhibitors of poly I:C-induced TLR3 signaling, primary screen, cell-based, poly I:C stimulus, luciferase, 10K MLSCN set (AID 602277;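 active = inhibition of the reporter signal at or above 50%; inactive = inhibition below 50%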); settings: HEK293-TLR3 RL24 IRF3 luciferase reporter, at 10 µM, stronger effect = higher value

## CCOc1ncccc1C(=O)OCC(=O)N1CC(=O)Nc2ccccc21
[1]
  cell count: 371
  inhibition: 2.2% (inactive)
[2]
  inhibition of aggregation: -21.8% (inactive)
  nuclei count: 102%
[3]
  inhibition: -9.8% (inactive)
  nuclei count: 111%
[4]
  fluorescence slope: -0.486 (inactive)
[5]
  NADPH fluorescence slope: 3.8e-06 (inactive)
[6]
  slope: 0.00558 (inactive)
[7]
  inhibition: 7.28% (inactive)
[8]
  inhibition: 22.7% (inactive)

## CN1CCc2c(sc3c2c(=O)n(-c2ccccc2)c2nnc(SCc4ccc(F)cc4)n32)C1
[1]
  cell count: 375
  inhibition: 2.1% (inactive)
[2]
  inhibition of aggregation: 9.2% (inactive)
  nuclei count: 73.7%
[3]
  inhibition: -45% (inactive)
  nuclei count: 210%
[4]
  fluorescence slope: -0.608 (inactive)
[5]
  NADPH fluorescence slope: -5.9e-06 (inactive)
[6]
  slope: 0.00622 (inactive)
[7]
  inhibition: 4.98% (inactive)
[8]
  inhibition: -12.6% (inactive)

## Cn1c(=O)c(C(=O)Nc2cccnc2)c(O)c2ccccc21
[1]
  cell count: 632
  inhibition: 5.5% (inactive)
[2]
  inhibition of aggregation: 0.5% (inactive)
  nuclei count: 128%
[3]
  inhibition: -74% (inactive)
  nuclei count: 112%
[4]
  fluorescence slope: -0.479 (inactive)
[5]
  NADPH fluorescence slope: -4.8e-05 (inactive)
[6]
  slope: 0.0062 (inactive)
[7]
  inhibition: -29.2% (inactive)
[8]
  inhibition: -42.3% (inactive)

## COc1ccc(CNC(=O)CN(C(=O)c2ccc(CN3CCOCC3)o2)C2CCCC2)cc1
[1]
  cell count: 449
  inhibition: 5.5% (inactive)
[2]
  inhibition of aggregation: -0.5% (inactive)
  nuclei count: 98.3%
[3]
  inhibition: -94.6% (inactive)
  nuclei count: 107%
[4]
  fluorescence slope: -0.613 (inactive)
[5]
  NADPH fluorescence slope: -4.4e-05 (inactive)
[6]
  slope: 0.00446 (inactive)
[7]
  inhibition: 17.1% (inactive)
[8]
  inhibition: 11.7% (inactive)

## CCC(=O)Nc1ccc(Cl)c(NC(=O)C(C)C)c1
[1]
  cell count: 410
  inhibition: 0.3% (inactive)
[2]
  inhibition of aggregation: -10.3% (inactive)
  nuclei count: 105%
[3]
  inhibition: -111% (inactive)
  nuclei count: 81.5%
[4]
  fluorescence slope: -0.47 (inactive)
[5]
  NADPH fluorescence slope: -3.3e-05 (inactive)
[6]
  slope: 0.00567 (inactive)
[7]
  inhibition: 5.28% (inactive)
[8]
  inhibition: 25.2% (inactive)

## O=C(O)CN1C(=O)CNC1=O
[1]
  cell count: 249
  inhibition: 8.5% (inactive)
[2]
  inhibition of aggregation: -1.9% (inactive)
  nuclei count: 60.7%
[3]
  inhibition: -66.2% (inactive)
  nuclei count: 119%
[4]
  fluorescence slope: -0.519 (inactive)
[5]
  NADPH fluorescence slope: 9.8e-06 (inactive)
[6]
  slope: 0.00529 (inactive)
[7]
  inhibition: 3.07% (inactive)
[8]
  inhibition: 24% (inactive)

## COC1CCCCC1Nc1cccc(SC)c1 (centres undefined)
[1]
  cell count: 411
  inhibition: 0.6% (inactive)
[2]
  inhibition of aggregation: -6.7% (inactive)
  nuclei count: 90.9%
[3]
  inhibition: -65.5% (inactive)
  nuclei count: 120%
[4]
  fluorescence slope: -0.414 (inactive)
[5]
  NADPH fluorescence slope: -2.4e-05 (inactive)
[6]
  slope: 0.0037 (inactive)
[7]
  inhibition: 12.1% (inactive)
[8]
  inhibition: 19.8% (inactive)

## COc1ccccc1-n1c(=O)[nH]c2c(C(N)=O)nc(-c3cccnc3)nc21
[1]
  cell count: 679
  inhibition: -5.2% (inactive)
[2]
  inhibition of aggregation: -20.4% (inactive)
  nuclei count: 101%
[3]
  inhibition: -19.1% (inactive)
  nuclei count: 104%
[4]
  fluorescence slope: -0.516 (inactive)
[5]
  NADPH fluorescence slope: -3.5e-06 (inactive)
[6]
  slope: 0.00612 (inactive)
[7]
  inhibition: 15.6% (inactive)
[8]
  inhibition: -10.2% (inactive)

## CCc1nc2scc(-c3ccccc3)c2c(=O)n1N
[1]
  cell count: 414
  inhibition: 10.9% (inactive)
[2]
  inhibition of aggregation: 0% (inactive)
  nuclei count: 98.5%
[3]
  inhibition: -361% (inactive)
  nuclei count: 142%
[4]
  fluorescence slope: -0.437 (inactive)
[5]
  NADPH fluorescence slope: 6.4e-05 (inactive)
[6]
  slope: 0.00592 (inactive)
[7]
  inhibition: -8.38% (inactive)
[8]
  inhibition: -30.6% (inactive)

## COc1ccc(CCNC(=O)C2(C)CCC(=O)N2Cc2ccc3c(c2)OCO3)cc1OC (centres undefined)
[1]
  cell count: 822
  inhibition: 0.6% (inactive)
[2]
  inhibition of aggregation: 18.7% (inactive)
  nuclei count: 106%
[3]
  inhibition: -37.2% (inactive)
  nuclei count: 116%
[4]
  fluorescence slope: -0.59 (inactive)
[5]
  NADPH fluorescence slope: -3.7e-05 (inactive)
[6]
  slope: 0.00743 (inactive)
[7]
  inhibition: 8.58% (inactive)
[8]
  inhibition: 36.6% (inactive)

## CC(=O)Nc1ccc(S(=O)(=O)Nc2nc3c(s2)CCCC3)cc1
[1]
  cell count: 638
  inhibition: -2.1% (inactive)
[2]
  inhibition of aggregation: 41.1% (inactive)
  nuclei count: 95.3%
[3]
  inhibition: -46.9% (inactive)
  nuclei count: 108%
[4]
  fluorescence slope: -0.54 (inactive)
[5]
  NADPH fluorescence slope: -4.4e-05 (inactive)
[6]
  slope: 0.00526 (inactive)
[7]
  inhibition: 5.19% (inactive)
[8]
  inhibition: -2.08% (inactive)

## COc1ccc(NC(=O)CN(c2cc(C)cc(C)c2)S(=O)(=O)c2c(C)noc2C)cc1OC
[1]
  cell count: 753
  inhibition: -1.7% (inactive)
[2]
  inhibition of aggregation: -15.7% (inactive)
  nuclei count: 116%
[3]
  inhibition: -8.7% (inactive)
  nuclei count: 117%
[4]
  fluorescence slope: -0.551 (inactive)
[5]
  NADPH fluorescence slope: -2.2e-05 (inactive)
[6]
  slope: 0.00583 (inactive)
[7]
  inhibition: 15.1% (inactive)
[8]
  inhibition: 38% (inactive)

## CCc1nnc2c3cnn(-c4ccccc4)c3ncn12
[1]
  cell count: 402
  inhibition: -2.9% (inactive)
[2]
  inhibition of aggregation: -11.8% (inactive)
  nuclei count: 103%
[3]
  inhibition: -25.5% (inactive)
  nuclei count: 125%
[4]
  fluorescence slope: -0.616 (inactive)
[5]
  NADPH fluorescence slope: 7.6e-06 (inactive)
[6]
  slope: 0.00633 (inactive)
[7]
  inhibition: -19% (inactive)
[8]
  inhibition: -77% (inactive)

## Cc1nnc(SCC(=O)N2CCC(C(=O)Nc3nccs3)CC2)n1Cc1ccccc1
[1]
  cell count: 405
  inhibition: 6.1% (inactive)
[2]
  inhibition of aggregation: 8.5% (inactive)
  nuclei count: 104%
[3]
  inhibition: 10.2% (inactive)
  nuclei count: 100%
[4]
  fluorescence slope: -0.604 (inactive)
[5]
  NADPH fluorescence slope: -4.4e-05 (inactive)
[6]
  slope: 0.00447 (inactive)
[7]
  inhibition: 18.3% (inactive)
[8]
  inhibition: 17% (inactive)
